The campaign covered roughly 5,500 compounds. About 2,000 (36%) were called active. About 18% were inconclusive and are not listed. Cut-off read from the data, not from the text of the source: active = normalized growth mostly below about 0.91 (no sharp cut-off); inconclusive = no clear call, values can overlap the other calls; inactive = mostly above about 0.92. The list shows a part of the results.
Assay: chemical genetic growth profiling, strain panel (AID 1159580);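 note: tested at 20 µM; growth read once vehicle control cultures reached saturation at 30 °C; 1 = growth at the plate median or of vehicle wells; lower values mean less growth of the strain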
Settings: growth OD
[1] = S. cerevisiae deletion strains, locus YDL101C, strain DUN1, active compounds read low
[2] = S. cerevisiae deletion strains, locus YHR030C, strain SLT2, active compounds read low
[3] = S. cerevisiae deletion strains, locus YAL013W, strain DEP1, active compounds read low
[4] = S. cerevisiae deletion strains, locus YMR263W, strain SAP30, active compounds read low
[5] = S. cerevisiae deletion strains, locus YNL322C, strain KRE1, active compounds read low

Measured: normalized growth

Cn1c([N+](=O)[O-])cnc1/C=C(\C#N)C(=O)Nc1ccc(F)cc1
inactive: S. cerevisiae deletion strains, locus YDL108W, strain KIN28, active compounds read low 0.92 | S. cerevisiae deletion strains, locus YDR052C, strain DBF4, active compounds read low 0.936 | S. cerevisiae deletion strains, locus YFL009W, strain cdc4, active compounds read low 0.913 | S. cerevisiae deletion strains, locus YPR106W, strain ISR1, active compounds read low 0.968
active: S. cerevisiae deletion strains, locus YAR019C, strain CDC15, active compounds read low 0.267 | S. cerevisiae deletion strains, locus YBL105C, strain PKC1, active compounds read low 0.368 | S. cerevisiae deletion strains, locus YBR135W, strain CKS1, active compounds read low 0.436 | S. cerevisiae deletion strains, locus YBR136W, strain MEC1, active compounds read low 0.608 | S. cerevisiae deletion strains, locus YBR160W, strain CDC28, active compounds read low 0.639 | S. cerevisiae deletion strains, locus YDL017W, strain CDC7, active compounds read low 0.541 | S. cerevisiae deletion strains, locus YDL028C, strain MPS1, active compounds read low 0.874 | [1] 0.852 | S. cerevisiae deletion strains, locus YDL214C, strain PRR2, active compounds read low 0.37 | S. cerevisiae deletion strains, locus YDR226W, strain ADK1, active compounds read low 0.642 | S. cerevisiae deletion strains, locus YDR477W, strain SNF1, active compounds read low 0.104 | S. cerevisiae deletion strains, locus YER123W, strain YCK3, active compounds read low 0.408 | S. cerevisiae deletion strains, locus YER133W, strain GLC7, active compounds read low 0.3 | S. cerevisiae deletion strains, locus YFL029C, strain CAK1, active compounds read low 0.542 | S. cerevisiae deletion strains, locus YFR019W, strain FAB1, active compounds read low 0.262 | S. cerevisiae deletion strains, locus YFR028C, strain CDC14, active compounds read low 0.2 | S. cerevisiae deletion strains, locus YGR040W, strain KSS1, active compounds read low 0.139 | S. cerevisiae deletion strains, locus YGR052W, strain FMP48, active compounds read low 0.305 | S. cerevisiae deletion strains, locus YGR092W, strain DBF2, active compounds read low 0.118 | [2] 0.234 | S. cerevisiae deletion strains, locus YHR079C, strain IRE1, active compounds read low 0.366 | S. cerevisiae deletion strains, locus YHR082C, strain KSP1, active compounds read low 0.371 | S. cerevisiae deletion strains, locus YHR205W, strain SCH9, active compounds read low 0.0146 | S. cerevisiae deletion strains, locus YIL147C, strain SLN1, active compounds read low 0.741 | S. cerevisiae deletion strains, locus YJL095W, strain BCK1, active compounds read low 0.149 | S. cerevisiae deletion strains, locus YJL157C, strain FAR1, active compounds read low 0.346 | S. cerevisiae deletion strains, locus YJR016C, strain ILV3, active compounds read low 0.436 | S. cerevisiae deletion strains, locus YJR066W, strain TOR1 (second series), active compounds read low 0.116 | S. cerevisiae deletion strains, locus YJR066W, strain TOR1, active compounds read low 0.207 | S. cerevisiae deletion strains, locus YKL048C, strain ELM1, active compounds read low 0.168 | S. cerevisiae deletion strains, locus YKL067W, strain YNK1, active compounds read low 0.43 | S. cerevisiae deletion strains, locus YKL101W, strain HSL1, active compounds read low 0.157 | S. cerevisiae deletion strains, locus YKL193C, strain SDS22, active compounds read low 0.399 | S. cerevisiae deletion strains, locus YKL203C, strain TOR2, active compounds read low 0.119 | S. cerevisiae deletion strains, locus YLR113W, strain HOG1, active compounds read low 0.319 | S. cerevisiae deletion strains, locus YLR133W, strain CKI1, active compounds read low 0.111 | S. cerevisiae deletion strains, locus YLR403W, strain SFP1, active compounds read low 0.0176 | S. cerevisiae deletion strains, locus YML070W, strain DAK1, active compounds read low 0.28 | S. cerevisiae deletion strains, locus YMR001C, strain CDC5, active compounds read low 0.438 | S. cerevisiae deletion strains, locus YMR205C, strain PFK2 (second series), active compounds read low 0.139 | S. cerevisiae deletion strains, locus YMR277W, strain FCP1, active compounds read low 0.347 | S. cerevisiae deletion strains, locus YNL006W, strain LST8, active compounds read low 0.219 | S. cerevisiae deletion strains, locus YNL020C, strain ARK1, active compounds read low 0.119 | S. cerevisiae deletion strains, locus YNL161W, strain CBK1, active compounds read low 0.324 | S. cerevisiae deletion strains, locus YNL183C, strain NPR1, active compounds read low 0.168 | S. cerevisiae deletion strains, locus YNL207W, strain RIO2, active compounds read low 0.635 | S. cerevisiae deletion strains, locus YNL222W, strain SSU72, active compounds read low 0.411 | S. cerevisiae deletion strains, locus YNL307C, strain MCK1 (second series), active compounds read low 0.117 | S. cerevisiae deletion strains, locus YOL078W, strain AVO1, active compounds read low 0.47 | S. cerevisiae deletion strains, locus YOL136C, strain PFK27, active compounds read low 0.431 | S. cerevisiae deletion strains, locus YOR061W, strain CKA2, active compounds read low 0.168 | S. cerevisiae deletion strains, locus YOR119C, strain RIO1, active compounds read low 0.162 | S. cerevisiae deletion strains, locus YOR231W, strain MKK1, active compounds read low 0.418 | S. cerevisiae deletion strains, locus YOR329C, strain SCD5, active compounds read low 0.372 | S. cerevisiae deletion strains, locus YPL031C, strain PHO85, active compounds read low 0.104 | S. cerevisiae deletion strains, locus YPL153C, strain RAD53, active compounds read low 0.112 | S. cerevisiae deletion strains, locus YPL204W, strain HRR25, active compounds read low 0.109 | S. cerevisiae deletion strains, locus YPL209C, strain IPL1, active compounds read low 0.476 | S. cerevisiae deletion strains, locus YPL256C, strain CLN2, active compounds read low 0.448 | S. cerevisiae deletion strains, locus YPR025C, strain CCL1, active compounds read low 0.403

CN(C)/C=C(\C#N)C(=O)Nc1ccc(F)c(Cl)c1
inactive: [3] 0.971 | S. cerevisiae deletion strains, locus YBR229C, strain ROT2, active compounds read low 1.01 | S. cerevisiae deletion strains, locus YCL061C, strain MRC1, active compounds read low 0.978 | [1] 0.981 | S. cerevisiae deletion strains, locus YDR150W, strain NUM1, active compounds read low 0.991 | S. cerevisiae deletion strains, locus YEL061C, strain CIN8, active compounds read low 1.01 | S. cerevisiae deletion strains, locus YGR078C, strain PAC10, active compounds read low 0.992 | [2] 0.983 | S. cerevisiae deletion strains, locus YHR087W, strain rtc3, active compounds read low 1.01 | S. cerevisiae deletion strains, locus YJR043C, strain POL32, active compounds read low 0.97 | S. cerevisiae deletion strains, locus YJR075W, strain HOC1, active compounds read low 1.01 | S. cerevisiae deletion strains, locus YKL190W, strain CNB1, active compounds read low 1.01 | S. cerevisiae deletion strains, locus YLR039C, strain RIC1, active compounds read low 1.07 | S. cerevisiae deletion strains, locus YLR058C, strain SHM2 (second series), active compounds read low 1.01 | S. cerevisiae deletion strains, locus YLR085C, strain ARP6, active compounds read low 0.912 | S. cerevisiae deletion strains, locus YLR262C, strain YPT6, active compounds read low 1.16 | S. cerevisiae deletion strains, locus YML094W, strain GIM5, active compounds read low 0.988 | S. cerevisiae deletion strains, locus YMR219W, strain ESC1, active compounds read low 1.01 | [4] 1 | S. cerevisiae deletion strains, locus YNL128W, strain TEP1, active compounds read low 1 | S. cerevisiae deletion strains, locus YNL153C, strain GIM3, active compounds read low 0.976 | S. cerevisiae deletion strains, locus YNL298W, strain CLA4 (second series), active compounds read low 0.97 | [5] 1.02 | S. cerevisiae deletion strains, locus YNR030W, strain Alg12, active compounds read low 1.01 | S. cerevisiae deletion strains, locus YOL006C, strain TOP1, active compounds read low 0.965 | S. cerevisiae deletion strains, locus YPL055C, strain LGE1, active compounds read low 0.959 | S. cerevisiae deletion strains, locus YPL241C, strain CIN2, active compounds read low 0.977 | S. cerevisiae deletion strains, locus YPR135W, strain CTF4, active compounds read low 0.991 | S. cerevisiae strains, strain wild type, active compounds read low 1.01

Nc1nc2[nH]c(=O)cnc2c(=O)[nH]1
inactive: [3] 0.996 | S. cerevisiae deletion strains, locus YAL040C, strain CLN3, active compounds read low 1.06 | S. cerevisiae deletion strains, locus YCL061C, strain MRC1 (second series), active compounds read low 0.994 | S. cerevisiae deletion strains, locus YDR363W, strain ESC2, active compounds read low 0.985 | S. cerevisiae deletion strains, locus YER002W, strain NOP16, active compounds read low 0.949 | S. cerevisiae deletion strains, locus YGR229C, strain SMI1, active compounds read low 1.01 | [4] 0.99 | S. cerevisiae deletion strains, locus YNL175C, strain NOP13, active compounds read low 0.983 | S. cerevisiae deletion strains, locus YNL197C, strain WHI3, active compounds read low 0.977 | S. cerevisiae deletion strains, locus YNL224C, strain SQS1, active compounds read low 0.987 | [5] 1.01 | S. cerevisiae deletion strains, locus YOR083W, strain WHI5 (second series), active compounds read low 0.988

Reference: PubChem BioAssay AID1159580 (chemical genetic matrix, 2015)
